Laboratory results taken from PubChem BioAssay (Tox21).
Inconclusive results are not listed. Activity calls are given as the source filed them. Unless noted, the call rests on the fitted dose curve; in most records, active means well fitted curve in the direction sought with a large enough effect in the repeat runs; inconclusive means weak or mixed curves; inactive means no such curve, though single readings can be large; an effect the other way counts as inactive or inconclusive.

Assays:
[1] = qHTS assay to identify small molecule antagonists of the peroxisome proliferator-activated receptor delta (PPARd) signaling pathway - cell viability counter screen (AID 743213); further: on the % scale 0 is the no-effect control and ±100 the full control effect; nearly all actives have a fitted effect of over 50% in size
How it was run: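 Agonist-stimulated (L165041, 300 nM final) HEK293H PPARd UAS-bla cells are exposed to compounds for 17 h at 37 C, and ATP-based luminescence (CellTiter-Glo) from the same wells reports cytotoxicity.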

[2] = target: Peroxisome proliferator-activated receptor delta (Homo sapiens) (UniProt Q03181); assay: qHTS assay to identify small molecule antagonists of the peroxisome proliferator-activated receptor delta (PPARd) signaling pathway (AID 743215; active means well fitted inhibition curve with a large enough effect in the signal ratio in the repeat runs, not every such curve was filed as active; the % refers to the signal ratio; further: series mostly up to about 62 µM; on the % scale 0 is the no-effect control and ±100 the full control effect)
Sequence of Peroxisome proliferator-activated receptor delta (Homo sapiens) (Q03181 whole entry, looked up): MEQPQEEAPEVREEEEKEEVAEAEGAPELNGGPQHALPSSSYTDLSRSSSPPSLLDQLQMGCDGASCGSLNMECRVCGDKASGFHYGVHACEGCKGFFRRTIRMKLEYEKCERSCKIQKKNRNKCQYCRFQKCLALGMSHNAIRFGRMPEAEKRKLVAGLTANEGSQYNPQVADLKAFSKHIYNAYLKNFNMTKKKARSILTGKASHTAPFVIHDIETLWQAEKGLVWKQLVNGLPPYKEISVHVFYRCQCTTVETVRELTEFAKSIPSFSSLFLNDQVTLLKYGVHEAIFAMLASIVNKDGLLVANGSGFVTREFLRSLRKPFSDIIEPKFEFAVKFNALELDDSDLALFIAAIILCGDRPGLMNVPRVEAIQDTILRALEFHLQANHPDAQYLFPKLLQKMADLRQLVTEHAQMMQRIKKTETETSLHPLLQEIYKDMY
How it was run: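 With L165041 present at 300 nM final, compounds were incubated 17 h at 37 C on PPARd UAS-bla HEK293H cells. A FRET-based beta-lactamase substrate was then applied for 2 h at room temperature and fluorescence intensity recorded.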

[3] = qHTS assay to identify small molecule agonists of the farnesoid-X-receptor (FXR) signaling pathway - cell viability counter screen (AID 743218); further: on the % scale 0 is the no-effect control and ±100 the full control effect; nearly all actives have a fitted effect of over 45% in size
How it was run: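 After 16 h at 37 C with test compounds, FXR-bla HEK 293T cells were given LiveBLAzer B/G substrate for 2 h at RT and then CellTiter-Glo; luminescence was taken after 30 min.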

[4] = target: Bile acid receptor (Homo sapiens) (UniProt Q96RI1); assay: qHTS assay to identify small molecule agonists of the farnesoid-X-receptor (FXR) signaling pathway (AID 743220; active means well fitted activation curve with a large enough effect in the signal ratio in the repeat runs, not every such curve was filed as active; the % refers to the signal ratio; further: on the % scale 0 is the no-effect control and ±100 the full control effect)
Sequence of Bile acid receptor (Homo sapiens) (Q96RI1 whole entry, looked up): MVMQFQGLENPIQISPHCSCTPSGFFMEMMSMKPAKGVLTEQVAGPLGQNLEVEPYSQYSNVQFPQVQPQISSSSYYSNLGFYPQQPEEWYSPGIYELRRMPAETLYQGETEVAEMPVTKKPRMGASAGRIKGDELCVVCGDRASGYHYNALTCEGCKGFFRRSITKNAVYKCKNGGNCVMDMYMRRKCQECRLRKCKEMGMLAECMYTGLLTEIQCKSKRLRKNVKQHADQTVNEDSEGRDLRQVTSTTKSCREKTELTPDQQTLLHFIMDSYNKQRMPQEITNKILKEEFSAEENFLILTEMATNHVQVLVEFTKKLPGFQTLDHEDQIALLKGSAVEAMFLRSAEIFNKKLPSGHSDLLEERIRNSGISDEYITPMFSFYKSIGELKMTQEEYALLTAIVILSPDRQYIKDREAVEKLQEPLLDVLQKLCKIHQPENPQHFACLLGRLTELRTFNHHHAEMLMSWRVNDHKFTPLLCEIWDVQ
How it was run: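 Beta-lactamase reporter under UAS control in GeneBLAzer FXR HEK 293T cells (5000/well) measured with LiveBLAzer FRET substrate after 2 h at room temperature. Compound exposure lasted 16 h at 37C.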

[5] = target: Vitamin D3 receptor (Homo sapiens) (UniProt P11473); assay: qHTS assay to identify small molecule agonists of the vitamin D receptor (VDR) signaling pathway (AID 743222; calls by dose curve; further: on the % scale 0 is the no-effect control and ±100 the full control effect)
Sequence of Vitamin D3 receptor (Homo sapiens) (P11473 whole entry, looked up): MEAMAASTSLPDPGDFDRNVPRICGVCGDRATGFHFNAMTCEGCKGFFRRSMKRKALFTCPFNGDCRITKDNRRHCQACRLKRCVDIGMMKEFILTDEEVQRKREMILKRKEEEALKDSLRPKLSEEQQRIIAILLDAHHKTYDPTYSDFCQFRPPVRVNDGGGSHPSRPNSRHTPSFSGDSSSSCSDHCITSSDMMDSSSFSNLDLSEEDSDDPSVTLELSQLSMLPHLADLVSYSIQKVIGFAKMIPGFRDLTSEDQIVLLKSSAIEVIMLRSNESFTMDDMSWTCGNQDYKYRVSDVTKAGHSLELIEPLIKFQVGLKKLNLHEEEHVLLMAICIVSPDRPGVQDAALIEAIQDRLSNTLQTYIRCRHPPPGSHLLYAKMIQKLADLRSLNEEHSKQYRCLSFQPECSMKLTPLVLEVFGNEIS
How it was run: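 VDR-bla cells were seeded, left 4 h, treated with compounds in DMSO for 16 h, incubated 2 h at RT with B/G FRET substrate, and read for fluorescence.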

[6] = qHTS assay to identify small molecule agonists of the vitamin D receptor (VDR) signaling pathway - cell viability counter screen (AID 743224); further: series mostly up to about 63 µM; on the % scale 0 is the no-effect control and ±100 the full control effect; nearly all actives have a fitted effect of over 50% in size
How it was run: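 Here cell health was gauged by luminescent ATP detection (CellTiter-Glo, 30 min RT) in VDR-bla cells that had been incubated with test compounds for 16 h at 37C and 5% CO2.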

[7] = qHTS assay to identify small molecule agonists of the NFkB signaling pathway (AID 1159509; active means well fitted curve in the direction sought with a large enough effect in the signal ratio in the repeat runs, not every such curve was filed as active; the % refers to the signal ratio; further: series mostly up to about 61 µM; on the % scale 0 is the no-effect control and ±100 the full control effect)
How it was run: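 NFkB-bla ME-180 cells with a beta-lactamase reporter under an NF-kB response element were plated overnight, treated with compounds in DMSO for 5 hr at 37 C, then loaded with FRET substrate for 1.5 hr at room temperature.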

[8] = qHTS assay to identify small molecule agonists of the NFkB signaling pathway - cell viability counter screen (AID 1159515; calls by dose curve; further: series mostly up to about 61 µM; on the % scale 0 is the no-effect control and ±100 the full control effect; nearly all actives have a fitted effect of over 55% in size)
How it was run: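 5 hr compound treatment of NFkB-bla ME-180 cells (2,000/well, seeded overnight beforehand), followed by reporter substrate for 1.5 hr. CellTiter-Glo added afterward; luminescence after 30 min RT.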

[9] = qHTS assay to identify small molecule agonists of the endoplasmic reticulum stress response signaling pathway (AID 1159516; active means well fitted activation curve with a large enough effect in the signal ratio in the repeat runs, not every such curve was filed as active; the % refers to the signal ratio; further: on the % scale 0 is the no-effect control and ±100 the full control effect)
How it was run: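 Reporter HeLa cells (ESRE-beta-lactamase) underwent 5 hr compound incubation at 37 C and 5% CO2 in quantitative HTS format. Detection followed 2 hr of FRET substrate loading at room temperature.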

[10] = qHTS assay to identify small molecule agonists of the endoplasmic reticulum stress response signaling pathway - cell viability counter screen (AID 1159517; calls by dose curve;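 further: HeLa cells carrying an ER stress response element beta-lactamase reporter; series mostly up to about 61 µM; on the % scale 0 is the no-effect control and ±100 the full control effect; nearly all actives have a fitted effect of over 50% in size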)
How it was run: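 Counter-screen wells were identical to the reporter wells. Cells were plated at 1,500 per well and dosed for 5 hr, then read for luminescence 30 min after CellTiter-Glo addition.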

[11] = qHTS assay to identify small molecule antagonists of the retinoid-related orphan receptor gamma (ROR-gamma) signaling pathway - cell viability counter screen (AID 1159520); further: on the % scale 0 is the no-effect control and ±100 the full control effect; nearly all actives have a fitted effect of over 50% in size
How it was run: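 Tet-on ROR gamma CHO cells were given compounds for 2 hr, then doxycycline hyclate at 1 uM final, and incubated 16 hr at 37 C. Viability was measured as ATP content by CellTiter-Glo luminescence.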

[12] = target: Nuclear receptor ROR-gamma (Homo sapiens) (UniProt P51449); assay: qHTS assay to identify small molecule antagonists of the retinoid-related orphan receptor gamma (ROR-gamma) signaling pathway (AID 1159521; further: nearly all actives have a fitted effect of over 50% in size; further: potency means the concentration at half of the fitted maximal effect)
How it was run: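 Tet-on RORγ CHO cells carrying a ROR response element–luciferase reporter were pretreated with compounds for 2 h, then induced with 1 uM (final) doxycycline hyclate for 16 h at 37 C. Antagonism was read as decreased ONE-Glo luminescence.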

[13] = qHTS assay to identify small molecule agonists of the AP-1 signaling pathway - cell viability counter screen (AID 1159525; calls by dose curve; further: nearly all actives have a fitted effect of over 55% in size)
How it was run: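 AP-1-bla ME-180 cells in Opti-MEM with 0.5% dialyzed FBS, compound exposure 5 h at 37 C in 15-point titration. Viability read in the same wells as ATP content by CellTiter-Glo luminescence, normalised to tetra-n-octylammonium bromide and DMSO controls.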

[14] = qHTS assay to identify small molecule agonists of the AP-1 signaling pathway (AID 1159526; calls by dose curve; further: potency means the concentration at half of the fitted maximal effect)
[15] = qHTS assay to identify small molecule agonists of the RXR signaling pathway - cell viability counter screen (AID 1159529)
How it was run: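 RXR-alpha-UAS-bla HEK 293T cells in medium with 2% charcoal-stripped FBS were preincubated 5 hr, then exposed to compounds for 16 hr at 37 C. Viability was read as CellTiter-Glo luminescence after 30 min at room temperature.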

[16] = target: Bile acid receptor (Homo sapiens) (UniProt Q96RI1); assay: qHTS assay to identify small molecule antagonists of the farnesoid-X-receptor (FXR) signaling pathway (AID 743217; active means well fitted inhibition curve with a large enough effect in the signal ratio in the repeat runs, not every such curve was filed as active; the % refers to the signal ratio; further: on the % scale 0 is the no-effect control and ±100 the full control effect)
How it was run: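 In this cell-based antagonist screen, inhibition of CDCA-driven (50 uM final) UAS-beta-lactamase expression in HEK 293T cells was measured by FRET fluorescence following 16 h compound exposure at 37 °C.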

[17] = qHTS assay to identify small molecule antagonists of the farnesoid-X-receptor (FXR) signaling pathway - cell viability counter screen (AID 743221; active means well fitted cell-killing curve with a large enough effect in the repeat runs, not every such curve was filed as active)
How it was run: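 FXR-UAS-bla HEK 293T cells were treated with test compounds plus chenodeoxycholic acid (50 uM final) for 16 h at 37 C. Cell viability in the same wells was then read as CellTiter-Glo luminescence after 30 min at room temperature.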

[18] = target: Vitamin D3 receptor (Homo sapiens) (UniProt P11473); assay: qHTS assay to identify small molecule antagonists of the vitamin D receptor (VDR) signaling pathway (AID 743223; active means well fitted inhibition curve with a large enough effect in the signal ratio in the repeat runs, not every such curve was filed as active; the % refers to the signal ratio; further: on the % scale 0 is the no-effect control and ±100 the full control effect)
How it was run: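 VDR-bla cells were plated, incubated 4 h at 37C, then given compound and 1alpha,25-dihydroxyvitamin D3 (3 nM final). After 16 h at 37C, LiveBLAzer B/G FRET substrate was added for 2 h at room temperature and fluorescence read.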

[19] = qHTS assay to identify small molecule antagonists of the vitamin D receptor (VDR) signaling pathway - cell viability counter screen (AID 743225)
How it was run: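 VDR-bla HEK 293T cells, 4 h pre-incubation at 37C, then compound plus 1-alpha,25-dihydroxyvitamin D3 (3 nM final) for 16 h. After the beta-lactamase FRET read, CellTiter-Glo was added to the same wells; luminescence after 30 min at room temperature.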

CC(C)C/C=C(\C=O)c1ccccc1
inactive: Potency [1] | outcome [2] | Potency [3] | outcome [4] | outcome [5] | outcome [6] | outcome [7] | outcome [8] | outcome [9] | outcome [10] | Potency [11] | Potency [12] | outcome [13] | Potency [14] | Potency [15]

Sc1nc(S)nc(S)n1
inactive: Potency [1] | outcome [2] | outcome [16] | Potency [3] | outcome [4] | Potency [17] | outcome [5] | outcome [7] | outcome [8] | outcome [9] | outcome [10] | Potency [11] | Potency [12] | outcome [13] | Potency [14] | Potency [15]

O=S(=O)(O)c1cc(Cl)c(Cl)cc1Cl
inactive: Potency [1] | outcome [2] | Potency [3] | Potency [17] | outcome [5] | outcome [6] | outcome [7] | outcome [8] | outcome [9] | outcome [10] | Potency [11] | Potency [12] | outcome [13] | Potency [14] | Potency [15]

Nc1nc(Cl)nc2c1ncn2[C@H]1C[C@H](O)[C@@H](CO)O1
inactive: Potency [1] | outcome [2] | Potency [3] | outcome [4] | Potency [17] | outcome [5] | outcome [18] | outcome [19] | outcome [7] | outcome [8] | outcome [9] | outcome [10] | Potency [11] | Potency [12] | outcome [13] | Potency [14] | Potency [15]

c1ccc(-c2ccc(-c3ccccc3)cc2)cc1
inactive: Potency [1] | outcome [2] | outcome [16] | Potency [3] | outcome [4] | Potency [17] | outcome [6] | outcome [7] | outcome [8] | outcome [9] | outcome [10] | activity, negative = cytotoxicity [11] 4.58% [at 19 µM] | activity change, negative = inhibition [12] 98.3% [at 19 µM] | viability change, negative = cytotoxic [13] 1.74% [at 15.8 µM] | activation [14] -13.1% [at 15.8 µM] | activity change, negative = cytotoxicity [15] 4.66% [at 15.8 µM]

O=C(O)c1c2ccccc2cc2ccccc12
inactive: Potency [1] | outcome [2] | outcome [16] | Potency [3] | outcome [4] | Potency [17] | outcome [5] | outcome [18] | outcome [6] | outcome [7] | outcome [8] | outcome [9] | outcome [10] | Potency [11] | outcome [13] | Potency [15]
active: Potency [12] 13.6 µM | Potency [14] 24.5 µM

O=C1c2ccccc2C(=O)c2c1ccc(O)c2O
inactive: Potency [1] | outcome [2] | Potency [3] | outcome [7] | outcome [8] | outcome [9] | outcome [10] | Potency [11] | Potency [12] | outcome [13] | Potency [14] | Potency [15]

CC(C)Cc1nccs1
inactive: Potency [1] | outcome [2] | outcome [16] | Potency [3] | outcome [4] | outcome [5] | outcome [18] | outcome [6] | outcome [19] | outcome [7] | outcome [8] | outcome [9] | outcome [10] | Potency [11] | Potency [12] | outcome [13] | Potency [14] | Potency [15]

C=CCCC
inactive: Potency [1] | outcome [2] | Potency [3] | Potency [17] | outcome [5] | outcome [18] | outcome [6] | outcome [19] | outcome [7] | outcome [8] | outcome [9] | outcome [10] | Potency [11] | Potency [12] | outcome [13] | Potency [14] | Potency [15]
